PubChem BioAssay (Tox21)
Where “and” joins values, the source holds several entries; their conditions need not be identical. Equal values may be shown once. Records with an inconclusive call do not appear. Calls of active or inactive are those of the source. Unless noted, the call rests on the fitted dose curve; in most records, active means well fitted curve in the direction sought with a large enough effect in the repeat runs; inconclusive means weak or mixed curves; inactive means no such curve, though single readings can be large; an effect the other way counts as inactive or inconclusive.

Legend:
[1] = qHTS assay to identify small molecule antagonists of the peroxisome proliferator-activated receptor delta (PPARd) signaling pathway - cell viability counter screen (AID 743213); further: nearly all actives have a fitted effect of over 50% in size; further: potency means the concentration at half of the fitted maximal effect
Summary of the method: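 PPARd-bla HEK293H cells (3000/well) got compound plus 300 nM L165041 agonist for 17 h at 37 C. Viability in the same wells came from CellTiter-Glo luminescence after 30 min at room temperature.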

[2] = qHTS assay to identify small molecule antagonists of the farnesoid-X-receptor (FXR) signaling pathway - cell viability counter screen (AID 743221; active means well fitted cell-killing curve with a large enough effect in the repeat runs, not every such curve was filed as active; further: nearly all actives have a fitted effect of over 50% in size; further: potency means the concentration at half of the fitted maximal effect)
Summary of the method: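 FXR-UAS-bla HEK 293T cells were treated with test compounds plus chenodeoxycholic acid (50 uM final) for 16 h at 37 C. Cell viability in the same wells was then read as CellTiter-Glo luminescence after 30 min at room temperature.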

[3] = target: Vitamin D3 receptor (Homo sapiens) (UniProt P11473); assay: qHTS assay to identify small molecule agonists of the vitamin D receptor (VDR) signaling pathway (AID 743222; calls by dose curve)
Chain of Vitamin D3 receptor (Homo sapiens) (P11473 whole entry, looked up): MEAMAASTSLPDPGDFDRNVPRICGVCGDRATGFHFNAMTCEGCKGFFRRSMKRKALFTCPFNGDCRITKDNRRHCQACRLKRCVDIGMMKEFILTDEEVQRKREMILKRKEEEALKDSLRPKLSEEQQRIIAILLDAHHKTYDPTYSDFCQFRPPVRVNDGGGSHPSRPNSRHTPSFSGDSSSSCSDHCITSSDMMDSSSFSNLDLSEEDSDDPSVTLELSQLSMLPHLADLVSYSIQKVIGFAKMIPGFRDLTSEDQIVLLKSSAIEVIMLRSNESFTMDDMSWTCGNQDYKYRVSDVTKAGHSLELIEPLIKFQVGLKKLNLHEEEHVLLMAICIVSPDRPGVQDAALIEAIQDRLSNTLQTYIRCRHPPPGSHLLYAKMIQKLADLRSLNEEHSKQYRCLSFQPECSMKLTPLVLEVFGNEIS
Summary of the method: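 Following 4 h attachment at 37C, VDR-bla cells (2,000 per well) received DMSO-dissolved compounds or controls. After 16 h incubation, LiveBLAzer B/G FRET substrate was added and fluorescence read 2 h later at room temperature.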

[4] = qHTS assay to identify small molecule agonists of the vitamin D receptor (VDR) signaling pathway - cell viability counter screen (AID 743224); further: nearly all actives have a fitted effect of over 50% in size; further: potency means the concentration at half of the fitted maximal effect
Summary of the method: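 In parallel with the bla FRET readout, cytotoxicity toward VDR-bla cells after 16 h compound exposure was assessed by CellTiter-Glo, with luminescence recorded after a 30 min room-temperature incubation.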

[5] = qHTS assay to identify small molecule agonists of the NFkB signaling pathway (AID 1159509; active means well fitted curve in the direction sought with a large enough effect in the signal ratio in the repeat runs, not every such curve was filed as active; the % refers to the signal ratio; further: series mostly up to about 61 µM)
Summary of the method: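 Pathway activation was measured in ME-180 cells stably expressing beta-lactamase under NF-kB response element control. Substrate cleavage was read as the 460/530 nm emission shift after 5 hr compound incubation.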

[6] = qHTS assay to identify small molecule agonists of the endoplasmic reticulum stress response signaling pathway (AID 1159516; active means well fitted activation curve with a large enough effect in the signal ratio in the repeat runs, not every such curve was filed as active; the % refers to the signal ratio)
Summary of the method: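 Beta-lactamase expression from the ER stress response element in HeLa reporter cells is quantified with the LiveBLAzer B/G FRET substrate, read at 405 nm excitation after 2 hr at room temperature, following 5 hr compound treatment at 37 C.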

[7] = qHTS assay to identify small molecule antagonists of the retinoid-related orphan receptor gamma (ROR-gamma) signaling pathway - cell viability counter screen (AID 1159520); further: nearly all actives have a fitted effect of over 50% in size; further: potency means the concentration at half of the fitted maximal effect
Summary of the method: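 Tet-on ROR gamma CHO cells (1,000/well) were plated 4 hr, given compounds in DMSO for 2 hr at 37 C, then induced with 1 uM final doxycycline for 16 hr. Viability was read as ATP by CellTiter-Glo luminescence after 30 min.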

[8] = qHTS assay to identify small molecule agonists of the AP-1 signaling pathway (AID 1159526; calls by dose curve; further: potency means the concentration at half of the fitted maximal effect)
[9] = qHTS assay to identify small molecule agonists of the peroxisome proliferator-activated receptor delta (PPARd) signaling pathway - cell viability counter screen (AID 743211); further: nearly all actives have a fitted effect of over 55% in size; further: potency means the concentration at half of the fitted maximal effect
Summary of the method: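 PPARd-bla HEK293H cells (UAS-beta-lactamase reporter) were treated with compounds for 17 h at 37 C. Viability was then read in the same wells by CellTiter-Glo luminescence after 30 min at room temperature.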

[10] = qHTS assay to identify small molecule agonists of the farnesoid-X-receptor (FXR) signaling pathway - cell viability counter screen (AID 743218); further: nearly all actives have a fitted effect of over 45% in size; further: potency means the concentration at half of the fitted maximal effect
Summary of the method: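 Readout: CellTiter-Glo luminescence, 30 min RT, multiplexed after the FXR-bla FRET reading. HEK 293T FXR-UAS-bla cells received compound 5 h post-plating and were incubated 16 h at 37 C.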

[11] = target: Bile acid receptor (Homo sapiens) (UniProt Q96RI1); assay: qHTS assay to identify small molecule agonists of the farnesoid-X-receptor (FXR) signaling pathway (AID 743220; active means well fitted activation curve with a large enough effect in the signal ratio in the repeat runs, not every such curve was filed as active; the % refers to the signal ratio)
Chain of Bile acid receptor (Homo sapiens) (Q96RI1 whole entry, looked up): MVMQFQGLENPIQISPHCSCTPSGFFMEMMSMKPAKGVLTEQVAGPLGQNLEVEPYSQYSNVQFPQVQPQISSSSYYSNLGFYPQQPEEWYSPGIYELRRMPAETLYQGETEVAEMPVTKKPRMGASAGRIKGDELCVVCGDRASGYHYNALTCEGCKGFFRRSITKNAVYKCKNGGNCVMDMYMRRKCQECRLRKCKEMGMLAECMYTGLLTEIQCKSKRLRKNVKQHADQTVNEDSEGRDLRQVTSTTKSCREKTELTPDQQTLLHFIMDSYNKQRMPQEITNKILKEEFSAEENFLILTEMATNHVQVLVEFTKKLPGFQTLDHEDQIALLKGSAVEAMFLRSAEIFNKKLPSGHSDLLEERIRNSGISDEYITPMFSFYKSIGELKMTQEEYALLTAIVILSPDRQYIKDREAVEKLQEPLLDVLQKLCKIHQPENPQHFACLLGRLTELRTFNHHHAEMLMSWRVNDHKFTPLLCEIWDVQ
Summary of the method: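 FXR-UAS-bla HEK 293T cells carrying a UAS-driven beta-lactamase reporter were plated for 5 h at 37C/5% CO2, then exposed to DMSO-dissolved Tox21 10K compounds for 16 h at 37C. A LiveBLAzer B/G FRET substrate was loaded for 2 h at room temperature before fluorescence reading.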

[12] = qHTS assay to identify small molecule antagonists of the vitamin D receptor (VDR) signaling pathway - cell viability counter screen (AID 743225); further: nearly all actives have a fitted effect of over 50% in size; further: potency means the concentration at half of the fitted maximal effect
Summary of the method: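 VDR-bla HEK 293T cells, 4 h pre-incubation at 37C, then compound plus 1-alpha,25-dihydroxyvitamin D3 (3 nM final) for 16 h. After the beta-lactamase FRET read, CellTiter-Glo was added to the same wells; luminescence after 30 min at room temperature.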

[13] = qHTS assay to identify small molecule agonists of the endoplasmic reticulum stress response signaling pathway - cell viability counter screen (AID 1159517; calls by dose curve; further: nearly all actives have a fitted effect of over 50% in size; further: potency means the concentration at half of the fitted maximal effect)
Summary of the method: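 Cpd-treated ESRE-bla HeLa (5 hr, 37 C) → LiveBLAzer 2 hr RT → CellTiter-Glo 30 min RT → luminescence.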

[14] = qHTS assay to identify small molecule agonists of the AP-1 signaling pathway - cell viability counter screen (AID 1159525; calls by dose curve; further: nearly all actives have a fitted effect of over 55% in size)
Summary of the method: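 Each titration point was normalised to DMSO and tetra n-octyl ammonium bromide controls. The read was Cell Titer Glo luminescence after 30 min at RT, following 5 h compound exposure of ME-180 AP-1-bla cells at 37 °C.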

[15] = target: Peroxisome proliferator-activated receptor delta (Homo sapiens) (UniProt Q03181); assay: qHTS assay to identify small molecule antagonists of the peroxisome proliferator-activated receptor delta (PPARd) signaling pathway (AID 743215; active means well fitted inhibition curve with a large enough effect in the signal ratio in the repeat runs, not every such curve was filed as active; the % refers to the signal ratio;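 further: cells stimulated with agonist L165041 at 300 nM final during compound exposure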; further: potency means the concentration at half of the fitted maximal effect)
Chain of Peroxisome proliferator-activated receptor delta (Homo sapiens) (Q03181 whole entry, looked up): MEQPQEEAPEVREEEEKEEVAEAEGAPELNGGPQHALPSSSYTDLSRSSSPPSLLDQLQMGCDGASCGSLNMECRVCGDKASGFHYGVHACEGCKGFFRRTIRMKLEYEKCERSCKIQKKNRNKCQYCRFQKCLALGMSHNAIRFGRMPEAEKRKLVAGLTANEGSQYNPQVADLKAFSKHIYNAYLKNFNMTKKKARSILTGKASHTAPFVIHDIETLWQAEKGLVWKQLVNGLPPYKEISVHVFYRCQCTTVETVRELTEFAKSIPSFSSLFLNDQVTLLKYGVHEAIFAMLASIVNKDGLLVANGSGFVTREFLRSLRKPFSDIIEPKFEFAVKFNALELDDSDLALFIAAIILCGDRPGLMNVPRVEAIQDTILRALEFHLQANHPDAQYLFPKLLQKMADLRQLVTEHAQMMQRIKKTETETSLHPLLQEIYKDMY
Summary of the method: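 Fluorescence from cleaved LiveBLAzer B/G FRET substrate (2 h, room temperature) reports PPARd-driven beta-lactamase in HEK293H UAS-bla cells. Cells had been treated 17 h at 37 C with compound plus 300 nM final L165041.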

[16] = target: Vitamin D3 receptor (Homo sapiens) (UniProt P11473); assay: qHTS assay to identify small molecule antagonists of the vitamin D receptor (VDR) signaling pathway (AID 743223; active means well fitted inhibition curve with a large enough effect in the signal ratio in the repeat runs, not every such curve was filed as active; the % refers to the signal ratio; further: potency means the concentration at half of the fitted maximal effect)
Summary of the method: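 VDR-bla cells were plated, incubated 4 h at 37C, then given compound and 1alpha,25-dihydroxyvitamin D3 (3 nM final). After 16 h at 37C, LiveBLAzer B/G FRET substrate was added for 2 h at room temperature and fluorescence read.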

[17] = target: Peroxisome proliferator-activated receptor delta (Homo sapiens) (UniProt Q03181); assay: qHTS assay to identify small molecule agonists of the peroxisome proliferator-activated receptor delta (PPARd) signaling pathway (AID 743212; calls by dose curve)
Summary of the method: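 Cells expressing a UAS-driven beta-lactamase reporter (PPARd-bla HEK293H) were given test compounds after a 5 h settle and kept at 37 C. Reporter activity was then measured as FRET fluorescence using LiveBLAzer B/G substrate.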

[18] = target: Nuclear receptor ROR-gamma (Homo sapiens) (UniProt P51449); assay: qHTS assay to identify small molecule antagonists of the retinoid-related orphan receptor gamma (ROR-gamma) signaling pathway (AID 1159521; further: nearly all actives have a fitted effect of over 50% in size; further: potency means the concentration at half of the fitted maximal effect)
Summary of the method: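 Tet-on RORγ CHO cells carrying a ROR response element–luciferase reporter were pretreated with compounds for 2 h, then induced with 1 uM (final) doxycycline hyclate for 16 h at 37 C. Antagonism was read as decreased ONE-Glo luminescence.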

[19] = target: Bile acid receptor (Homo sapiens) (UniProt Q96RI1); assay: qHTS assay to identify small molecule antagonists of the farnesoid-X-receptor (FXR) signaling pathway (AID 743217; active means well fitted inhibition curve with a large enough effect in the signal ratio in the repeat runs, not every such curve was filed as active; the % refers to the signal ratio)
Summary of the method: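 FRET fluorescence after 2 h room-temperature LiveBLAzer loading gives the readout. Prior step: FXR-bla HEK 293T cells, seeded and incubated 5 h, received test compounds plus 50 uM final CDCA for 16 h at 37 °C.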

Measured: Potency

O=C(O)c1cccc(-c2noc(-c3ccccc3F)n2)c1
active: [2] 11.9 µM
inactive: [1] | [3] | [4] | [5] | [6] | [7] | [8]

CN1CCCC(CC2c3ccccc3Sc3ccccc32)C1 (configuration not stated)
active: [9] 29.8 µM | [1] 26.6 µM | [10] 13.3 µM | [4] 26.6 µM | [12] 21.3 µM | [8] 16.9 µM
inactive: [11] | [5] | [6] | [13] | [14]

CC1(CN2CCC(n3c(=O)[nH]c4ccccc43)CC2)OCc2ccccc2-n2cccc21 (configuration not stated)
inactive: [15] | [2] | [16] | [12] | [5] | [6] | [14]
active: [9] 33.5 µM

C=CC(C)(CCC=C(C)C)OC(=O)CC(C)C (configuration not stated)
inactive: [9] | [17] | [1] | [15] | [10] | [2] | [3] | [4] | [12] | [5] | [13] | [7] | [18] | [14] | [8]

Cc1cc(C)cc(N)c1
inactive: [9] | [17] | [1] | [15] | [19] | [10] | [11] | [2] | [16] | [4] | [12] | [5] | [13] | [7] | [18] | [14] | [8]

C1COC1
inactive: [9] | [17] | [1] | [15] | [19] | [10] | [11] | [2] | [3] | [16] | [4] | [12] | [5] | [6] | [7] | [18] | [14] | [8]

CC(C)C(O)(c1ccc(OC(F)(F)F)cc1)c1cncnc1 (configuration not stated)
inactive: [9] | [10] | [2] | [16] | [4] | [12] | [5] | [6] | [7] | [18] | [14] | [8]

Oc1c(I)cc(I)c2cccnc12
inactive: [9] | [17] | [1] | [19] | [10] | [2] | [5] | [13] | [7]
active: [16] 21.3 µM

C(=C\c1ccccc1)/c1ccccc1
inactive: [9] | [17] | [1] | [15] | [19] | [11] | [2] | [3] | [16] | [4] | [12] | [5] | [6] | [7] | [18] | [14] | [8]

CC(=O)Nc1cc(S(=O)(=O)O)cc2cc(S(=O)(=O)O)c(N=Nc3ccccc3)c(O)c12
inactive: [9] | [17] | [1] | [15] | [10] | [2] | [3] | [16] | [4] | [12] | [5] | [6] | [13] | [8]

CC(=O)NC1(c2cccc(F)c2)CCN(CC[C@@]2(c3ccc(Cl)c(Cl)c3)CN(c3ccccc3)C(=O)CO2)CC1
inactive: [11] | [3] | [5] | [6] | [14] | [8]
active: [9] 13.8 µM | [1] 21.9 µM | [10] 15.5 µM | [2] 24.6 µM | [4] 39 µM | [12] 43.8 µM

Cc1ccc(Cl)c(Nc2ccccc2C(=O)O)c1Cl
inactive: [9] | [1] | [19] | [10] | [11] | [2] | [4] | [12] | [5] | [13] | [7] | [14] | [8]

O=C(OC(=O)c1ccccc1)c1ccccc1
inactive: [9] | [17] | [15] | [10] | [2] | [3] | [4] | [12] | [5] | [6] | [7] | [18] | [8]

Cc1ccc2c(Br)cc(Br)c(O)c2n1
inactive: [9] | [17] | [1] | [10] | [2] | [3] | [16] | [4] | [5] | [6] | [13]

O=C1NC(=O)c2cc([N+](=O)[O-])ccc21
inactive: [9] | [17] | [1] | [15] | [10] | [2] | [12] | [5] | [13] | [7] | [14]

CS(=O)(=O)c1ccc(-c2cn3ccccc3n2)cc1
active: [9] 29.8 µM | [4] 29.8 µM | [13] 23.9 µM
inactive: [17] | [15] | [10] | [2] | [16] | [5] | [6] | [18]

C[C@@H]1CC(=O)NN=C1c1ccc(NN=C(C#N)C#N)cc1
active: [7] 2.98 µM and 2.11 µM | [18] 4.22 µM
inactive: [9] | [1] | [10] | [2] | [4] | [12] | [5] | [13]

CC(C)=CCC/C(C)=C/CC/C(C)=C/C(=O)OCC(=O)[C@@]1(O)CC[C@H]2[C@@H]3CCC4=CC(=O)C=C[C@]4(C)[C@H]3[C@@H](O)C[C@@]21C
inactive: [5] | [13] | [7] | [14] | [8]
active: [9] 23.7 µM | [4] 26.6 µM

CCCCC(CC)CN (configuration not stated)
inactive: [15] | [3] | [16] | [4] | [5] | [6] | [7] | [14] | [8]

O=C=Nc1ccc(Cl)c(Cl)c1
inactive: [17] | [15] | [19] | [11] | [3] | [16] | [5] | [13] | [7] | [18] | [14] | [8]
active: [10] 30.4 µM

C[C@@H](O[C@H]1OCCN(Cc2n[nH]c(=O)[nH]2)[C@H]1c1ccc(F)cc1)c1cc(C(F)(F)F)cc(C(F)(F)F)c1
active: [9] 26.6 µM | [1] 26.6 µM | [15] 29.8 µM | [2] 29.8 µM | [4] 23.7 µM | [7] 26.6 µM
inactive: [17] | [11] | [5] | [6]

COc1ccccc1NC(=O)c1cc2ccccc2cc1O
inactive: [5] | [6] | [13] | [14] | [8]
active: [1] 43.6 µM | [4] 21.9 µM | [12] 38.9 µM

C=Cc1ccc(S(=O)(=O)O)cc1
inactive: [9] | [15] | [16] | [12] | [5] | [6] | [7] | [18]

CCOC(=O)c1ccc(C#Cc2ccc3c(c2)C(C)(C)CCS3)nc1
inactive: [1] | [10] | [2] | [4] | [12] | [5] | [13] | [7] | [18] | [14] | [8]
